Measurements: PubChem BioAssay AID1347043 (National Center for Advancing Translational Sciences (NCATS), 2019)
Screen size: about 76,000 compounds; about 1,900 (2.5%) were called active. About 5% were inconclusive and are not listed. Calls come from the whole dose curve; as a rule, active = well fitted inhibition curve with a large enough effect; inconclusive = small, poorly fitted or top-dose-only effect; inactive = flat fitted curve, though single readings scatter. What follows is part of a selection rich in actives, with near analogues and random picks from the rest. A call without a number means that no potency is given here.

Biological target: Luciferin 4-monooxygenase (Photinus pyralis) (UniProt P08659)
Experiment: Firefly luciferase inhibition profiling of diverse chemical library using quantitative high-throughput screening; note: nearly all actives have a fitted effect of over 65% in size
Conditions: purified P. pyralis luciferase, luminescence, biochemical; series mostly up to 172 µM
Source text: Firefly (Photinus pyralis) luciferase is one of the most commonly used transcriptional reporters for a number of reasons. It is considered one of the more dynamically responsive reporters - that is, responsive to changes in reporter transcription - as it requires no post-translational modifications and is enzymatically active directly after protein synthesis (Wood, 1998). Additionally, the half-life of the luciferase protein is short relative to other reporter-gene products (Wood, 1995). Whereas reporters with long half-lives potentially allow for increased signal due to accumulation of reporter-gene product, once accumulated in the cell, dynamic changes in reporter-gene expression may be difficult to detect(Fan and Wood, 2007; Almond et al., 2004). It has been shown that wild-type P. pyralis luciferase has a half-life of approximately four hours in mammalian cells (Thompson et al., 1991). Firefly luciferase reporter-gene assays are also generally considered one of the most sensitive assay types (Wood, 1995; Wood, 1998). Although light produced in a bioluminescence reaction is of lower intensity than that produced during fluorescence emission, this is offset by little to no background light inherent to luminescent assays. Thus the luciferase reporter can be expressed at much lower levels than fluorescent proteins while still providing robust signal. However, it was initially observed, in 1991, by Thompson et al., that compounds that resemble the substrates of firefly luciferase (FLuc) can act as competitive inhibitors of the enzyme, and that these compounds, upon interaction with luciferase in the cell, can actually stabilize the protein and increase its half-life. Accumulated intracellular FLuc protein can be measured as an increase in luminescence signal, upon addition of detection reagents (which contain high concentrations of FLuc substrates) commonly used in high-throughput screening. In cell-based reporter gene assays that use FLuc as the reporter gene to quantitate the potential influence of a given compound against the target biology, this apparent increase in luminescence can mistakenly be interpreted as identification of a compound that is active against the target of interest. FLuc inhibitory compounds that stabilize the FLuc protein will give an identical read-out, making it difficult to distinguish compounds that are active against the target from those active against FLuc. In summary, the results generated here constitutes a valuable resource for the scientific community and provides insight on identifying compounds with inhibitory activity for the commonly-used reporter, firefly luciferase. References: -Almond, B., Zdanovsky, A., Zdanovskaia, M., Ma, D., Stecha, P., Paguio, A., Garvin, D., and Wood, K. (2004). Introducing the Rapid Response Reporter Vectors. Promega Notes 87, 18-22. -Fan, F., and Wood, K.V. (2007). Bioluminescent assays for high-throughput screening. Assay Drug Dev Technol 5, 127-136. -Thompson, J.F., Hayes, L.S., and Lloyd, D.B. (1991). Modulation of firefly luciferase stability and impact on studies of gene regulation. Gene 103, 171-177. -Wood, K.V. (1998). The chemistry of bioluminescent reporter assays. Promega Notes 65, 14-20. -Wood, K.V. (1995). Marker proteins for gene expression. Curr Opin Biotechnol 6, 50-58.
Reagents: 50mM Tris acetate, pH 7.5; 10mM Mg acetate; 10uM D-luciferin (Sigma #L9504); 10uM ATP; 0.01% Tween-20; 0.05% BSA; 10nM P. pyralis luciferase (Sigma #L9506) Control compounds used were two known firefly luciferase inhibitors (compounds (2) and (5) in Auld et al., 2010), and DMSO. Assay Summary: Three microliters containing firefly luciferase substrates in buffer (final concentrations: 50mM Tris acetate, pH 7.5, 10mM Mg acetate, 0.01% Tween-20, 0.05% BSA, 10uM D-luciferin, and 10uM ATP) are dispensed into each well of a Greiner white, solid-bottom 1536-well format plate using a flying reagent dispenser (FRD). […]

Luciferin 4-monooxygenase (Photinus pyralis), sequence (P08659 whole entry, looked up): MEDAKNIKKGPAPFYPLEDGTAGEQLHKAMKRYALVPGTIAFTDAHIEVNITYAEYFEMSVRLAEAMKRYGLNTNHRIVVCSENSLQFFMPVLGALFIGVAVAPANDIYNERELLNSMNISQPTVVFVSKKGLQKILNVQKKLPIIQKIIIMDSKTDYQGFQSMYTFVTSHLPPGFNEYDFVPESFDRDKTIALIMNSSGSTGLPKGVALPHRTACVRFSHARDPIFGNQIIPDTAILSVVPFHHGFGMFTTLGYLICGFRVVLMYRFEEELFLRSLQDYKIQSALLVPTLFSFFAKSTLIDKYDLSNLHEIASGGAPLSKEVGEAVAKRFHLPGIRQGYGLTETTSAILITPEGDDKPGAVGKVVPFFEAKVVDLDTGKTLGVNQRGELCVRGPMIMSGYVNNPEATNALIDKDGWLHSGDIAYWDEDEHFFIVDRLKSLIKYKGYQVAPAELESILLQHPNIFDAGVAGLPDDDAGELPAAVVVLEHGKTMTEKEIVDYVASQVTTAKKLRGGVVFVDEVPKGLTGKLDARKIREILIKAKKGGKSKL

Structure (SMILES) | Potency
COc1ccc(C(=O)N2[C@H]3CC[C@@H]2c2cnc(-c4ccccc4)nc2C3)c(OC)c1 | inactive
C#C[C@H]1CN2CC[C@H]1C[C@@H]2COC(=O)Nc1cc(OC)cc(OC)c1 | inactive
Cc1ccc(C(=O)NC[C@H]2C[C@@H]3CCN2C[C@@H]3c2cc(-c3ccco3)nc(C)n2)cc1 | inactive
Cc1cccc(C(=O)N2[C@H]3CC[C@@H]2c2cnc(-c4ccccc4)nc2C3)c1 | inactive
O=C(Nc1ccccc1)N1C[C@@H]2C[C@H](C1)c1c(-c3ccc(Cl)cc3)ccc(=O)n1C2 | inactive
COc1cc2c(cc1OCc1ccncc1)NC(=O)C21CCN(c2ncc(F)cn2)CC1 | inactive
COc1ccc(C(=O)NC[C@H]2C[C@@H]3CCN2C[C@@H]3c2cc(-c3ccccc3)nn2C)cc1 | inactive
Cc1ccc(C(=O)N2[C@H]3CC[C@@H]2c2cnc(-c4ccccc4)nc2C3)c(C)c1 | 20 µM (active)
COc1cccc(Nc2cc3c(cn2)CN(C)CCN3C)c1 | 39.8 µM (active)
C=CCN(C)C[C@H]1CN2CC[C@H]1C[C@@H]2CNC(=O)Nc1cccc(SC)c1 | inactive
